# Measured values published in ChEMBL document CHEMBL3988442, “University of Dundee, Small-Polar-MMV Screening Library” (2021).
# Screen size: about 66,000 compounds; about 960 (1.5%) showed an effect of 50% or more. The entries come from a sample that favours strong results as a whole.
# Test system: Trypanosoma brucei
# Assay: Trypanosoma brucei 72 hour study
# Format: functional, organism-based
# Design: scale not given: in the data most compounds retested in dose-response had high values
compound,measurement,setting,value
COc1ccc(-c2cc(C3CCNCC3)nc(C)n2)cc1.Cl,Percent Effect,"30.3 µM, […]",0.4357%
CCn1cc(NC(=O)c2c(C)nn(C)c2C)c(C(N)=O)n1,Percent Effect,"30.3 µM, […]",53.08%
CC(C)N1CCC(c2n[nH]cc2-c2ccnc(N)c2)C1 (centres undefined),Percent Effect,"30.3 µM, […]",2.3%
CCc1c(C)nn2c(O)cc(C3CCN(C(=O)c4cnn(C)c4)C3)nc12 (centres undefined),Percent Effect,"30.3 µM, […]",-13.28%
O=c1c(CN2CCCCCC2)coc(O)c1CN1CCCCCC1,Percent Effect,"30 µM, 30.03 µM",14.22%
Cc1nc(-c2ccc(CO)cc2)cc(C2CCNCC2)n1.Cl,Percent Effect,"30.3 µM, […]",-17.1%
CN1CCN(Cc2ccncc2)C(=O)C12CCN(Cc1ccsc1)CC2.O=C(O)C(F)(F)F.O=C(O)C(F)(F)F.O=C(O)C(F)(F)F,Percent Effect,"30.3 µM, […]",-53.7%
Oc1cccc(CNCc2ccc(-n3cncn3)nc2)c1,Percent Effect,"30.3 µM, […]",-113.8%
CC(C)Oc1cc(N2C[C@@H](C)O[C@@H](C)C2)nc(N)n1,Percent Effect,"30.3 µM, […]",-11.25%
COc1cc(C(=O)N(Cc2ccco2)C2CC2)cc(OC)c1OC,Percent Effect,"30 µM, 30.03 µM",-6.757%
Cn1cc(CN2CCC(F)(F)C3(CCN(c4ccccn4)C3)C2)cn1.O=C(O)C(F)(F)F.O=C(O)C(F)(F)F (centres undefined),Percent Effect,"30.3 µM, […]",-14.43%
O=C1CC(N(C(=O)Cc2csc(-c3ccccc3)n2)C2CC2)C(=O)N1 (centres undefined),Percent Effect,"30 µM, 30.03 µM",106%
O=C(NCCc1ccn(-c2ccc(F)cc2)n1)C1CCCOC1 (centres undefined),Percent Effect,"30.3 µM, […]",101.3%
CN1CC2(CCN(C(=O)c3cccnc3)CC2)c2cccc(F)c21.Cl,Percent Effect,"30.3 µM, […]",-15.84%
O=C(O)C(F)(F)F.O=C(O)C(F)(F)F.O=C(c1ccsc1)N1C[C@@H]2OCCN(CCN3CCCC3)[C@@H]2C1,Percent Effect,"30.3 µM, […]",-142.2%
Cn1cc(CN2CCC(F)(F)C3(CCN(c4cccnc4)C3)C2)cn1.O=C(O)C(F)(F)F.O=C(O)C(F)(F)F (centres undefined),Percent Effect,"30.3 µM, […]",3.133%
O=C(CN1CC(c2nc(Cc3ccccc3)no2)C1)NCC1CCCO1.O=C(O)C(=O)O (centres undefined),Percent Effect,"30.3 µM, […]",6.981%
Cn1ccc2c(C(=O)N3CCN(C(=O)C4CCCC4)CC3)cccc21,Percent Effect,"30.3 µM, […]",-0.9219%
COc1ccc(C2Nc3cc(Cl)ccc3C3=NCCN32)cc1CO (centres undefined),Percent Effect,"30.3 µM, […]",83.77%
COc1ccc(OC)c([C@@H]2N[C@H](c3nccs3)Cc3ccsc32)c1,Percent Effect,"30.3 µM, […]",15.15%
CC1=C(C#N)C(=O)NC(=O)/C1=C\c1c(C)nn(-c2ccccc2)c1O,Percent Effect,"30.3 µM, […]",8.75%
Cc1nn(CCO)c(C)c1-c1cc(C(C)(C)C)nc(N)c1C#N,Percent Effect,"30.3 µM, […]",0.04143%
COc1cccc(C2CCCN2Cc2nnnn2C2CC2)c1 (centres undefined),Percent Effect,"30 µM, 30.03 µM",7.439%
CC(=O)N1CCN(Cc2ccco2)CC2(CC(=O)N(C)C2)C1.O=C(O)C(F)(F)F (centres undefined),Percent Effect,"30.3 µM, […]",-65.74%
CN(Cc1ccc(N(C)C)cc1)C(=O)CSc1ccc(Br)cc1,Percent Effect,"30.3 µM, […]",12.7%
CS(=O)(=O)N1Cc2ccccc2C2(CCN(C(=O)c3ccno3)CC2)C1,Percent Effect,"30.3 µM, […]",-25.32%
COc1ccccc1CN1CCN(CCN2CCOC2=O)CC1,Percent Effect,"30 µM, 30.03 µM",-64.53%
CC[C@@H](CO)Nc1nccc(-c2c[nH]c3cc(C(=O)OC)ccc23)n1,Percent Effect,"30.3 µM, […]",72.65%
CCS(=O)(=O)c1ccccc1N1CCC(NC(=O)c2ccc[nH]2)CC1,Percent Effect,"30 µM, 30.03 µM",54.24%
COc1ccc(C2Nc3ccccc3C3=NCCCN32)cc1OC (centres undefined),Percent Effect,"30 µM, 30.03 µM",-8.154%
O=C(O)C(F)(F)F.O=C(O)C(F)(F)F.c1cncc(CN2CCn3c(Cn4cncn4)cnc3C2)c1,Percent Effect,"30.3 µM, […]",-106.7%
CN(c1ncc(C(=O)Nc2ccccc2)c(N)n1)C1CCCCC1,Percent Effect,"30.3 µM, […]",1.024%
O=C(O)C(F)(F)F.O=C(c1ccco1)N1CC[C@@H]2O[C@H](COCCN3CCCC3)CC[C@@H]21,Percent Effect,"30 µM, 30.03 µM",43.22%
Cn1cccc1C(O)CNS(=O)(=O)c1ccccc1F (centres undefined),Percent Effect,"30.3 µM, […]",21.76%
COc1cc(N2C[C@@H]3COC[C@]3(COCc3ccncc3)C2)ncn1.O=C(O)C(F)(F)F.O=C(O)C(F)(F)F,Percent Effect,"30 µM, 30.03 µM",-12.8%
NC1(C(=O)NCC2CCCN(Cc3ccccc3F)C2)CCCC1 (centres undefined),Percent Effect,"30 µM, 30.03 µM",-11%
O=C(O)C(F)(F)F.O=S(=O)(c1cccs1)N1CCCC2(COCCN(c3cccnc3)C2)C1 (centres undefined),Percent Effect,"30.3 µM, […]",53.4%
COCCN1CCC(CNC(=O)C2(c3ccccc3)CCOCC2)C1 (centres undefined),Percent Effect,"30.3 µM, […]",-10.94%
CC(C)CCN1C2(CCN(Cc3nccs3)C2)c2ccccc2S1(=O)=O.O=C(O)C(F)(F)F (centres undefined),Percent Effect,"30.3 µM, […]",91.13%
Cc1cnc(N2CCO[C@@H]3CC(COCc4cccnc4)C[C@H]32)nc1.O=C(O)C(F)(F)F.O=C(O)C(F)(F)F (some centres undefined),Percent Effect,"30.3 µM, […]",-14.97%
CC(C)C1CN(c2cccc(C#N)n2)CCCN1Cc1ccc(F)cc1 (centres undefined),Percent Effect,"30.3 µM, […]",99.78%
Cl.O=C(Nc1cccc(F)c1)C1=NOC2(CCNCC2)C1,Percent Effect,"30.3 µM, […]",-7.13%
O=C(O)C(F)(F)F.O=C(c1cccc(Cl)c1)N1CCCn2c(CN3CCCCC3)nnc2C1,Percent Effect,"30 µM, 30.03 µM",5.337%
Cc1ccc(S(=O)(=O)N2CCC(S(=O)(=O)c3nncn3C)CC2)cc1C,Percent Effect,"30 µM, 30.03 µM",-15.11%
CCC(=O)Nc1ccc2c(ccn2CCOC)c1,Percent Effect,"30 µM, 30.03 µM",30.95%
COc1ccc(C(=O)C2CCCN(c3cc(N)ncn3)C2)c(C)c1 (centres undefined),Percent Effect,"30.3 µM, […]",35.59%
CN1C(=O)CC(c2cnn(C)c2)C12CCN(CC1CCOCC1)CC2.O=C(O)C(F)(F)F (centres undefined),Percent Effect,"30.3 µM, […]",-2.852%
Cc1noc(C)c1CN1CCn2cc(CN3CCCC3)nc2C1.O=C(O)C(F)(F)F.O=C(O)C(F)(F)F,Percent Effect,"30.3 µM, […]",0.2362%
Cc1ccc(CN2CCc3ncnc(-c4ccncc4)c3CC2)o1.O=C(O)C(F)(F)F.O=C(O)C(F)(F)F,Percent Effect,"30.3 µM, […]",-37.96%
Nc1ncncc1-c1noc([C@@H]2CCCN2CC2CC2)n1,Percent Effect,"30.3 µM, […]",-4.914%
Nc1ncncc1-c1noc([C@@H]2CCCN2CCCc2ccccc2)n1,Percent Effect,"30.3 µM, […]",101.5%
Nc1ncncc1-c1noc([C@@H]2CCCN2Cc2cccnc2)n1,Percent Effect,"30.3 µM, […]",-3.258%
O=C(O)C(F)(F)F.O=C(O)C(F)(F)F.c1cncc(-c2nnn3c2COCC(CNC2CCOCC2)C3)c1 (centres undefined),Percent Effect,"30 µM, 30.03 µM",-0.7004%
COc1cccc([C@H]2CN(C(C)=O)[C@@H]3CCN(Cc4ccsc4)C[C@H]23)c1.Cl,Percent Effect,"30.3 µM, […]",96.3%
CC(=O)N1C[C@@H](c2ccsc2)[C@@H]2CN(Cc3ccccc3)CC[C@@H]21,Percent Effect,"30 µM, 30.03 µM",3.298%
COc1cccc(CN2CC[C@H]3[C@@H](C2)[C@H](c2ccsc2)CN3C(C)=O)c1,Percent Effect,"30.3 µM, […]",-3.85%
Cc1nnsc1C(=O)N1C[C@H]2CC[C@@H]1CN(c1cnccn1)C2,Percent Effect,"30 µM, 30.03 µM",0.47%
Cc1cnc2c(c1NCc1cccnc1)c(=O)n(C)c(=O)n2C,Percent Effect,"30 µM, 30.03 µM",-45.54%
CCc1noc(CN2CCN(C(=O)C3CC3)CC2)n1,Percent Effect,10 µM,-20.32%
CCCS(=O)(=O)NCc1nc(C)cc(N2CCCC2)n1,Percent Effect,"30 µM, 30.03 µM",60.24%
CCS(=O)(=O)NCc1nc(C)cc(N2CCCCC2)n1,Percent Effect,"30 µM, 30.03 µM",-14.09%
CCS(=O)(=O)NCc1nc(C)cc(N2CCOCC2)n1,Percent Effect,"30 µM, 30.03 µM",-12.8%
O=S(=O)(Cc1ccccc1)NCc1nnc2n1CCC2,Percent Effect,"30 µM, 30.03 µM",-38.65%
CCS(=O)(=O)NCc1nc(C)cc(N2CCCC2)n1,Percent Effect,"30 µM, 30.03 µM",4.691%
Cc1cc(N2CCCC2)nc(CNS(=O)(=O)Cc2ccccc2)n1,Percent Effect,"30 µM, 30.03 µM",99.66%
O=C1[C@H]2CC[C@H](CN(Cc3nnc(C4CC4)o3)C2)N1Cc1cscn1,Percent Effect,"30 µM, 30.03 µM",-30.68%
CCN1CCOCC12CCN(C(=O)C1CCC1)CC2.O=C(O)C(F)(F)F,Percent Effect,"30.3 µM, […]",-58.96%
Cc1ccc(F)cc1NS(=O)(=O)c1cc2c(c(C(=O)O)c1)OCCO2,Percent Effect,"30.3 µM, […]",-13.96%
O=C(O)C(F)(F)F.O=C(c1ccco1)N1C[C@H]2CCCN(Cc3nccs3)[C@H]2C1,Percent Effect,"30 µM, 30.03 µM",20.08%
CN(C)C(=O)CCc1cncc(C2CCCN2Cc2ccccn2)n1 (centres undefined),Percent Effect,"30.3 µM, […]",-6.842%
CN(C)C(=O)CN1CCCC1c1cccc(Cc2ccccc2F)n1 (centres undefined),Percent Effect,"30.3 µM, […]",100.6%
COCC(=O)N1CCCC1c1cccc(Cc2ccccc2F)n1 (centres undefined),Percent Effect,"30.3 µM, […]",-5.491%
CC(=O)N1CCCC1c1cccc(Cc2ccc(F)cc2)n1 (centres undefined),Percent Effect,"30 µM, 30.03 µM",14.65%
CC(=O)N1CCCC1c1cccc(Cc2ccccc2F)n1 (centres undefined),Percent Effect,"30.3 µM, […]",99.36%
CN(C)C(=O)CN1CCC(c2cccc(Cc3ccc(F)cc3)n2)CC1,Percent Effect,"30.3 µM, […]",-2.775%
CN1CCCC1c1cccc(Cc2ccc(F)cc2)n1 (centres undefined),Percent Effect,"30.3 µM, […]",99.38%
CN1CCC(c2cccc(Cc3ccccc3)n2)CC1,Percent Effect,"30.3 µM, […]",2.73%
CC(=O)N1CCCC1c1cccc(NCc2ccccc2F)n1 (centres undefined),Percent Effect,"30.3 µM, […]",-16.97%
CN1CCC(c2cccc(Cc3ccc(F)cc3)n2)CC1,Percent Effect,"30.3 µM, […]",22.86%
CN1CCC(c2cccc(Cc3ccc(C(F)(F)F)cc3)n2)CC1,Percent Effect,"30.3 µM, […]",100.8%
CC(=O)N1CCCC1c1cccc(Cc2ccccc2Cl)n1 (centres undefined),Percent Effect,"30.3 µM, […]",2.284%
CN(C)c1nc(NCCCN2CCc3ccccc32)ncc1F,Percent Effect,"30 µM, 30.03 µM",-2.481%
CC1CCN(c2ncc3c(n2)CN(Cc2cccc(F)c2)C3=O)CC1,Percent Effect,"30 µM, 30.03 µM",-36.51%
Cl.c1cn(-c2cnc(C3CCCNC3)cn2)cn1 (centres undefined),Percent Effect,"30.3 µM, […]",-22.3%
Cc1ccnc(NC(=O)C2CCN(CCCn3ccnc3)CC2)c1,Percent Effect,"30 µM, 30.03 µM",-9.272%
Cc1ncn(CCNC(=O)Nc2ccc(OC(F)(F)F)cc2)c(=O)c1C,Percent Effect,"30 µM, 30.03 µM",-6.151%
Cc1cc(C2CCCN(Cc3nc(Cc4ccccc4)no3)C2)n[nH]1 (centres undefined),Percent Effect,"30 µM, 30.03 µM",-33.51%
Cc1ccc(CN2CCC3(CC2)CC(N2CCN(C)CC2)CO3)s1.O=C(O)C(F)(F)F.O=C(O)C(F)(F)F.O=C(O)C(F)(F)F (centres undefined),Percent Effect,"30.3 µM, […]",-296.4%
Cc1cncc(C(=O)N2CC[C@@]3(C[C@H](NS(C)(=O)=O)CCO3)C2)c1.O=C(O)C(F)(F)F,Percent Effect,"30.3 µM, […]",-90.12%
CCN1CCCn2c(nc(CNC(=O)c3cnoc3C)cc2=O)C1.O=C(O)C(F)(F)F,Percent Effect,"30 µM, 30.03 µM",9.742%
c1ccc(Cc2cccc(C3CCCN3C3CCOCC3)n2)cc1 (centres undefined),Percent Effect,"30.3 µM, […]",101%
CN(C)S(=O)(=O)N1CCCC(c2cccc(Cc3ccccc3F)n2)C1 (centres undefined),Percent Effect,"30.3 µM, […]",46.46%
CN(C)S(=O)(=O)N1CCCC(c2cccc(Cc3ccccc3)n2)C1 (centres undefined),Percent Effect,"30 µM, 30.03 µM",-81.93%
CN1CCCC1c1cccc(Cc2ccccc2F)n1 (centres undefined),Percent Effect,"30.3 µM, […]",101.4%
CN(C)S(=O)(=O)N1CCCC(c2cccc(Cc3ccc(Cl)cc3)n2)C1 (centres undefined),Percent Effect,"30.3 µM, […]",99.29%
CN(C)S(=O)(=O)N1CCCC(c2cccc(Cc3ccc(F)cc3)n2)C1 (centres undefined),Percent Effect,"30.3 µM, […]",41.5%
c1ccc(Cc2cncc(C3CCCN3C3CCOCC3)n2)cc1 (centres undefined),Percent Effect,"30.3 µM, […]",-18.14%
Fc1cccc(Cc2cncc(C3CCCN3C3CCOCC3)n2)c1 (centres undefined),Percent Effect,"30.3 µM, […]",9.592%
CS(=O)(=O)N1CCCC1c1cccc(Cc2ccccc2F)n1 (centres undefined),Percent Effect,"30.3 µM, […]",0.4351%
